Screening results deposited in PubChem by several laboratories.
CF NFkB inh = inhibitors of PAF-induced NF-kB signaling, primary screen, cell-based, GFP fluorescence, uHTS; inhibition, % at 5 µM; KKLEB NF-kB-GFP reporter, GFP fluorescence overnight; 360,000 tested, 0.86% active; AID 588850, 2011;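 active = at least 50% inhibition at 5 µM, scaled per plate between neutral and stimulator controls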;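 also: PAF is a Pseudomonas aeruginosa culture filtrate used as stimulus; plate controls were PAF-stimulated DMSO wells for no effect and unstimulated DMSO wells for full effect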
Peg3 prom inh-1 = Peg3 promoter-driven luciferase inhibitors, primary screen, cell-based, HeLa, luciferase luminescence | inhibition, % at 20 µM | AID 588405, 2011 | 360,000 tested, 1.7% active | HeLa PEG-Prom luciferase reporter, overnight;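 active = inhibition of at least 50% at 20 µM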
KKLEB cytotox = cytotoxicity in KKLEB CF airway cells, primary screen, cytotoxicity control for CF NF-kB inhibitor project, cell-based, uHTS, fluorescence assay plates | KKLEB CF airway cells viability, ATPlite luminescence, overnight; hits give low values; cells stimulated with P. aeruginosa culture filtrate | activity change (cytotoxicity), % at 5 µM | 360,000 tested, 0.36% active;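 active = corrected activity change at or below -50% at 5 µM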
HIF-2a inh = HIF-2a reporter inhibitors, primary screen, luminescence, 786-0 RCC cells; 786-0 RCC cells HIF-2a reporter, luciferase luminescence, overnight; inhibition, % at 18.8 µM; 360,000 tested, 0.72% active; AID 624352, 2012;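 active = inhibition of the luminescence signal of 40% or more relative to plate controls, in a single-dose primary screen at 18.75 µM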
Shn3 3UTR inh = reduction of Shn3 3'UTR firefly luciferase signal, primary screen, Schnurri-3 inhibitor project, cell-based, Clone20 osteoblasts, set 2; Clone20 osteoblast Shn3 3'UTR firefly luciferase, 24 h; inhibition, % at 12.5 µM; 360,000 tested, 0.52% active; AID 588674, 2011;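 active = mean inhibition of at least 75% with every replicate also reaching 75%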;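 also: 0% = median of neutral control wells and 100% = pilot-screen positive control compound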
MITF TRPM1 inh = inhibitors of MITF-dependent TRPM1 promoter reporter, primary screen, cell-based, SK-MEL-5, single point, luciferase. SK-MEL-5 TRPM1 promoter luciferase, 24 h. inhibition, % at 12.5 µM. 330,000 tested, 0.83% active. AID 488899, 2010;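 active = mean inhibition across replicates of 60% or more, whatever share of single replicates reaches that level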
Peg3 prom inh-2 = Peg3 promoter reporter inhibitors, retest, confirmation, cell-based, HeLa, luciferase reporter, single concentration; shares compounds with Peg3 prom inh-1; HeLa PEG-Prom luciferase reporter, luminescence, overnight; inhibition, % at 20 µM; 1,300 tested, 84% active;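 active = at 20 µM dose, 40% or more inhibition averaged across four replicates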
Mdm2 MdmX conf = retested Mdm2-MdmX interaction blockers, confirmation, cell-based, luminescence, single concentration, set 2; inhibition, % at 8 µM; shares compounds with HIF-2a inh; SaOS-2 split-luciferase Mdm2/MdmX complementation; 740 tested, 99% active;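 active = mean inhibition of the luminescence signal across two replicates at or above 26 percent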
Target sequence (O15151 whole entry, looked up): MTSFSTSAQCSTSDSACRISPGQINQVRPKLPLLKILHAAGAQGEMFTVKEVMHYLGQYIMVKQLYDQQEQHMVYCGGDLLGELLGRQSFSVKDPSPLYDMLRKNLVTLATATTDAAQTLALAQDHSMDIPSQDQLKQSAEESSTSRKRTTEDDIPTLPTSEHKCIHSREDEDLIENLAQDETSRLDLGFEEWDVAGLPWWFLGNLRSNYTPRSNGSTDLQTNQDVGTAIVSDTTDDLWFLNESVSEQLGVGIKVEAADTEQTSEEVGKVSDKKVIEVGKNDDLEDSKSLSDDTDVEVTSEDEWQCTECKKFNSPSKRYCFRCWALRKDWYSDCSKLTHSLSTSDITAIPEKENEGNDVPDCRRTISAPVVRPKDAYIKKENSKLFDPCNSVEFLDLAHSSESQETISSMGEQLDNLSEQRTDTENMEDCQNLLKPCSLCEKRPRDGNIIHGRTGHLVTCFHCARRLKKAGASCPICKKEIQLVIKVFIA
Target sequence (Q00987 whole entry, looked up): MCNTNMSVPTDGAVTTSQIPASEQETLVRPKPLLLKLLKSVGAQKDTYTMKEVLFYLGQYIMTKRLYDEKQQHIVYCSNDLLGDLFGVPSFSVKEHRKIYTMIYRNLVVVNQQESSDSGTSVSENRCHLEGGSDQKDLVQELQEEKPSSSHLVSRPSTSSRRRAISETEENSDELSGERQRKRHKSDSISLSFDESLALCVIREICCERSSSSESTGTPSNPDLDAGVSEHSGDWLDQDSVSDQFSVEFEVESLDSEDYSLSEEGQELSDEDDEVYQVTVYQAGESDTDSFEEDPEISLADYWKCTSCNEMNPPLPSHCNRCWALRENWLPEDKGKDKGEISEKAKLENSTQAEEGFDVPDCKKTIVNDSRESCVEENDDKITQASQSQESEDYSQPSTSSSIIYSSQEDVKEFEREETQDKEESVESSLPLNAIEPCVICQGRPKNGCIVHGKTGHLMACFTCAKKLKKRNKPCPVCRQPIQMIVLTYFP
HIF-2a conf = HIF-2a reporter inhibitor retest, confirmation, luminescence, 786-0 RCC cells | HIF-2a luciferase reporter luminescence, overnight | 1,800 tested, 56% active | shares compounds with HIF-2a inh | inhibition, % at 18.8 µM | AID 651580, 2012;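 active = mean inhibition across four replicates of at least 40 percent at the single tested concentration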
HIF-1a counter = HIF-1a luciferase reporter signal reduction – MiaPaCa-2 cells, single concentration, counter-screen for HIF-2a inhibitor project, confirmation | inhibition, % at 18.8 µM | MiaPaCa-2 HIF-1a luciferase reporter, desferoxamine, overnight | 1,800 tested, 72% active | shares compounds with HIF-2a inh;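 active = mean inhibition of the reporter signal across four replicates at the single tested dose of 50% or more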
Numbers without * were called inactive. This is a sample that favours compounds with a hit; in the whole collection about 2.7% have one here.

Results for COc1cc(CNC(=O)c2cc(-c3cc(Cl)ccc3OC)n[nH]2)cc(OC)c1 ?
CF NFkB inh: -21; Peg3 prom inh-1: 13; KKLEB cytotox: 2; HIF-2a inh: 8; Shn3 3UTR inh: -17

What do the screens show for `O=C(Nc1cc(S(=O)(=O)N2CCOCC2)ccc1Cl)c1cc([N+](=O)[O-])ccc1Cl`?
CF NFkB inh: 23; Peg3 prom inh-1: 109*; KKLEB cytotox: 10; HIF-2a inh: 62*; Shn3 3UTR inh: 20; MITF TRPM1 inh: 36; Peg3 prom inh-2: 84*; HIF-2a conf: 50*; HIF-1a counter: 10

Results for COc1ccc(C(=O)Nc2ccc(C)cn2)c(OC)c1 ?
CF NFkB inh: -17; Peg3 prom inh-1: 74*; KKLEB cytotox: -63*; HIF-2a inh: 62*; Shn3 3UTR inh: 18; MITF TRPM1 inh: 75*; Peg3 prom inh-2: 52*; HIF-2a conf: 76*; HIF-1a counter: 85*

How did C[C@@H]1CC[C@]2(C(=O)O[C@@H]3O[C@H](CO)[C@@H](O)[C@H](O)[C@H]3O)CC[C@]3(C)C(=CCC4[C@@]5(C)CC[C@H](O[C@@H]6OC[C@H](O)[C@H](O[C@@H]7O[C@H](CO)[C@@H](O)[C@H](O)[C@H]7O)[C@H]6O)C(C)(C)C5CC[C@]43C)C2[C@]1(C)O (stereo partly specified) do in these assays?
CF NFkB inh: 10; Peg3 prom inh-1: -31; KKLEB cytotox: -3; HIF-2a inh: 2; Shn3 3UTR inh: -72; MITF TRPM1 inh: 7

Results for C/C(=N\Nc1ccc2nncn2n1)c1ccccn1 ?
CF NFkB inh: -13; Peg3 prom inh-1: 60*; KKLEB cytotox: 9; HIF-2a inh: -6; Shn3 3UTR inh: 90*; Peg3 prom inh-2: 60*; Mdm2 MdmX conf: 83*

Results for COc1c2ccccc2nn1C(C)C ?
HIF-2a inh: 12

How did CC[C@H](C)[C@@H](CO)NC(=O)[C@H]1O[C@@H](n2ccc(=O)[nH]c2=O)[C@H](O)[C@@H]1O do in these assays?
CF NFkB inh: -14; Peg3 prom inh-1: -6; KKLEB cytotox: 1; HIF-2a inh: 1; Shn3 3UTR inh: -10

How did COC(=O)c1nn(-c2ccc3c(c2)CCN3C(C)=O)cc1O do in these assays?
CF NFkB inh: -19; Peg3 prom inh-1: 90*; KKLEB cytotox: -1; HIF-2a inh: 78*; Shn3 3UTR inh: 62; MITF TRPM1 inh: 72*; Peg3 prom inh-2: 84*; HIF-2a conf: -131; HIF-1a counter: 46

What do the screens show for `O=C(c1cc(-c2ccccc2)on1)N(Cc1cccnc1)C(c1ccccn1)c1nc2ccccc2[nH]1` (stereo unspecified)?
CF NFkB inh: -8; Peg3 prom inh-1: 10; KKLEB cytotox: -4; HIF-2a inh: 5; Shn3 3UTR inh: 6

What do the screens show for `COc1cc(SC)ccc1C(=O)Nc1nc2ccccc2[nH]1`?
CF NFkB inh: 38; Peg3 prom inh-1: 109*; KKLEB cytotox: -96*; HIF-2a inh: 96*; Shn3 3UTR inh: 96*; MITF TRPM1 inh: 97*; Peg3 prom inh-2: 96*; HIF-2a conf: 99*; HIF-1a counter: 107*

What do the screens show for `CCCSc1nc(SCC(=O)NCc2ccccc2)c2c3c(sc2n1)COC(C)(CC)C3` (stereo unspecified)?
CF NFkB inh: 20; Peg3 prom inh-1: 19; KKLEB cytotox: -20; HIF-2a inh: 19; Shn3 3UTR inh: 20; MITF TRPM1 inh: 1
